# VACV mCherry inh – inhibitors of vaccinia virus infection (mCherry reporter signal) | Vaccinia virus mCherry reporter infection, fluorescence | 310,000 compounds, 0.63% hits | Potency, µM (doses to about 36.5 µM), usual class: inhibitors; calls by dose curve; tested in A549 cells; also: nearly all actives have a fitted effect of over 35% in size
# Sm TGR inh – blocks Schistosoma mansoni thioredoxin glutathione reductase. Potency, µM (titrated, usually from 114 µM), most hits filed as inhibitors. 360,000 compounds, 3% hits. purified TGR, DTNB reduction, TNB absorbance 405 nm. Q962Y6; active = well fitted inhibition curve with a large enough effect; inconclusive = small, poorly fitted or top-dose-only effect; inactive = no such curve, though single readings can be large or run the other way; also: nearly all actives have a fitted effect of over 60% in size
#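 Kinetic colorimetric format: TGR-catalysed, NADPH-driven DTNB reduction monitored via TNB absorbance. Enzyme dispensed at 20 nM; compound exposure 15 min at room temperature before reaction start.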
# Marburg entry inh – Marburg virus entry inhibition; AID 540276; Potency, µM (titrated, usually from 37.8 µM), actives largely listed as inhibitors; Marburg virus pseudotyped entry inhibition, cell reporter; 300,000 compounds, 1.8% hits; calls by dose curve; tested in HEK293 cells
# FMDV antiviral – blocks foot and mouth disease virus; Potency, µM (highest dose often 57.9 µM), most hits filed as inhibitors; FMDV antiviral cell-based qHTS; 410,000 compounds, 1.2% hits; AID 1159524; calls by dose curve; tested in HEK293T cells; also: read-out not given here; nearly all actives have a fitted effect of over 45% in size
# Lassa entry inh – Lassa virus entry inhibition | Lassa virus pseudotype entry inhibition, cell reporter | Potency, µM (highest dose often 37.9 µM), most hits filed as inhibitors | 300,000 compounds, 1.2% hits | AID 540256; calls by dose curve; tested in HEK293 cells; also: nearly all actives have a fitted effect of over 50% in size
# VACV Venus inh – vaccinia inhibition (Venus reporter) | Potency, µM (top dose mostly 36.5 µM), actives largely listed as inhibitors | 330,000 compounds, 0.46% hits | Vaccinia virus Venus reporter expression, fluorescence | AID 720580; calls by dose curve; tested in A549 cells; also: nearly all actives have a fitted effect of over 30% in size
# Numbers stand for hits; n = inactive; u = inconclusive; x = no result shown; [ ] = dose if it differs, or a comment. An excerpt weighted towards active compounds, which were near 5.4% of everything screened.
SMILES,VACV mCherry inh,Sm TGR inh,Marburg entry inh,FMDV antiviral,Lassa entry inh,VACV Venus inh
COC(=O)c1ccc(N2C(=O)CC(Sc3n[nH]c(C)n3)C2=O)cc1 (configuration not stated),n,1.4µM,n,n,u,n
CCCCN(CCCC)C(=O)CN(C)S(=O)(=O)c1ccc2c(c1)c(=O)n(C)c(=O)n2C,n,n,n,n,n,n
CCOC(=O)N1CCC(NC(=O)c2ccc3c(c2)N(Cc2ccccc2)C(=O)c2ccccc2S3(=O)=O)CC1,n,n,n,n,n,n
CCc1noc(-c2ccc(N3CCC(C)CC3)c([N+](=O)[O-])c2)n1,n,n,u,n,n,n
COc1ccc(-c2ccnc(-n3ncc(C(=O)NC(C)(C)CO)c3C3CC3)n2)cc1F,n,x,x,n,x,n
CSC1=NC(=O)C2=C3CC(C)(C)OCC3SC2=N1 (configuration not stated),x,x,n,x,x,x
Cc1cccc(C)c1NC(=O)/C(=C/c1ccco1)c1ccccc1,x,32µM,u,n,n,n
COc1ccc(NC(=O)c2cc([N+](=O)[O-])ccc2NC(=O)CNCc2ccccn2)c(OC)c1,n,n,n,n,u,n
COc1ccc(CS(=O)(=O)/C(Cl)=C(/Cl)C(=O)Nc2ccc(OC)nc2)cc1,x,10µM,2.8µM,11µM,6.3µM,10µM
Cc1cccc(N2CCN(C(=O)Cn3nc(Cc4cccnc4)c4ccccc4c3=O)CC2)c1C,n,n,u,u,u,n
O=C(NCc1ccco1)C(=O)NCC1OCCN1C(=O)c1ccc(Cl)cc1 (configuration not stated),n,18µM,u,n,n,n
Oc1ccc(Oc2ncc(Cl)cc2Cl)cc1,n,n,n,n,n,n
Cc1cccc(OCc2nc(CC(=O)Nc3ccc(Cl)cc3)cs2)c1,n,n,n,n,n,n
COc1ccc(C(=O)CCN2CCN(c3ccccc3OC)CC2)cc1,n,0.562µM,n,n,n,n
CC(C)=CCC/C(C)=C/CNC(=O)C[C@H]1C[C@H](C(=O)N2CCCCC2)[C@@]2(C)c3[nH]c4cc(-c5ccco5)ccc4c3CCN2C1=O,u,x,x,n,x,u
CCOC(=O)c1cc(OC(=O)c2ccccc2F)n(-c2ccccc2)n1,n,n,n,n,n,n
CCc1nn2c(=O)cc(COC(=O)c3ccccc3NC(=O)C3CCCCC3)nc2s1,n,n,x,n,n,n
O=C(NCC(c1ccco1)N1CCN(c2ccc(F)cc2)CC1)OCc1ccccc1 (configuration not stated),n,n,u,n,1.26µM,n
CCc1nnc(NS(=O)(=O)c2ccc(NC(=S)NC(=O)c3ccncc3)cc2)s1,x,20µM,x,n,x,x
COc1cccc(CN2CCCC(c3nc(-c4ccncc4)ncc3-c3ccccc3)C2)c1O (configuration not stated),n,x,x,n,x,n
CC(=O)Nc1ccc(-c2csc(NC(=O)c3ccc(C)o3)n2)cc1,x,n,n,n,n,n
NC1(C#Cc2ccc3c(=O)c4ccccc4sc3c2)CCCCC1,n,x,x,n,x,n
Cc1ccc2ccc(C(Nc3ccccn3)c3ccccc3)c(O)c2n1 (configuration not stated),u,2.82µM,n,n,u,n
CCc1cc2c(=O)n(Cc3ccco3)c(SCc3c(C)noc3C)nc2s1,u,11µM,u,n,u,u
Cc1cc(C)c2nc(NC(=O)c3ccc([N+](=O)[O-])o3)sc2c1,10µM,n,n,n,u,u
SMILES,VACV mCherry inh,Sm TGR inh,Marburg entry inh,FMDV antiviral,Lassa entry inh,VACV Venus inh
Cc1ccc(-n2ncc3c(NCc4ccccc4)ncnc32)cc1Cl,n,n,x,n,n,n
CC1(C)CC2CC(C)(CN2S(=O)(=O)c2ccc(C(=O)Nc3cccc(S(=O)(=O)N4CCOCC4)c3)cc2)C1 (configuration not stated),x,n,5.2µM,u,u,x
COc1ccc(CCNCC(=O)Nc2ccc(C)c(S(=O)(=O)N(C)C)c2)cc1,n,n,n,n,u,n
CCc1noc(C)c1C(=O)Nc1nc(-c2ccc(OC)c(OC)c2)cs1,n,n,u,18µM,u,n
O=c1c(C(c2ccc(F)cc2)c2c(O)nc3n(c2=O)CCCS3)c(O)nc2n1CCCS2,x,1.8µM,x,n,x,x
CC(C)(C)c1cc(CN(CCO)CCO)cc(C(C)(C)C)c1O,x,u,n,n,n,x
CC1=NN(c2nc(-c3ccc(C)cc3)cs2)C(=O)C1N=Nc1ccc(C(N)=O)cc1 (configuration not stated),u,n,6.5µM,n,4.6µM,n
CC(=O)c1c(C)[nH]c(C(=O)N2CCN(c3cc(Cl)ccc3C)CC2)c1C,x,n,7.3µM,u,6.51µM,x
CCn1nc(C)c2c(-c3ccccc3)cc(=O)n(C(C)C(=O)NCCc3ccccc3)c21 (configuration not stated),n,n,x,n,u,n
O=C(Nc1cccc(-c2nc3ncccc3o2)c1)c1ccc(-c2cccc(Cl)c2Cl)o1,u,u,n,11µM,n,n
CCC1CN(C(=O)N2CCC(C(=O)N3CCN(c4ccccc4F)CC3)CC2)c2ccccc2O1 (configuration not stated),n,n,x,u,u,n
O=C1/C(=C/c2ccc([N+](=O)[O-])cc2)C=C(c2ccccc2)N1c1ccccc1,n,n,n,x,n,n
N=c1c[n+](N2CCOCC2)[n-]o1,n,22µM,n,n,n,n

# Assay outcomes (PubChem)
